Data from PubChem BioAssay (NCATS).
Inconclusive results are not listed. Unmarked numbers belong to inactive results. The call rests on the fitted dose curve; in most records, active means well fitted cell-killing curve with a large enough effect; inconclusive means small, poorly fitted or top-dose-only effect; inactive means no such curve, though single readings can be large or run the other way.

experiment: qHTS of pediatric cancer cell lines to identify multiple opportunities for drug repurposing: Primary screen for OHS-50 cells (AID 1347103); details: OHS-50 osteosarcoma viability, CellTiter-Glo luminescence, 48 h; series mostly up to 57.3 µM; activity change, negative = cytotoxic: at the top concentration; further: nearly all actives have a fitted effect of over 40% in size
Source text: Drug repurposing or repositioning has been offered as a strategy for drug development in oncology programs. This approach has special potential for childhood cancers and other rare or orphan diseases, where the expected return on new drug development has been a disincentive to pharmaceuticals.
In this project we exploit the poly-pharmacology of drugs to discover new indications via phenotypic screening of a panel of 19 well-characterized cell lines derived from solid tumors seen in children and adolescents. The goal is to identify approved drugs with previously unrecognized anticancer properties that has the potential to reveal new mechanisms and biological processes involved in carcinogenesis or drug resistance. We employed a titration-based paradigm (quantitative high-throughput screening or qHTS), where all compounds were tested at multiple concentrations for their effect on cell viability. Concentration-response curves (CRCs) were derived directly from the primary screen, and both potency and efficacy values were used to identify compounds with robust bioactivity profiles. We screened the NIH Chemical Genomics Center (NCGC) Pharmaceutical Collection (NPC) and Mechanism Interrogation Plate (MIPE) small molecule collections of approved and investigational compounds against these cell lines; and measured metabolically active cells after 48 hours of compound treatment as a proxy for cell viability.
Assay Submitter: Nathalia J. Martinez, National Center for Advancing Translational Sciences, National Institutes of Health, Rockville, MD, USA; email: natalia.martinez@nih.gov
[1] Shen, M et al. Quantitative high-throughput phenotypic screening of pediatric cancer cell lines identifies multiple opportunities for drug repurposing. Oncotarget 2017 Dec 19;9(4):4758-4772. PMID 29435139.
The cells were obtained from University of North Carolina (UNC), Pediatric Preclinical Testing Program (PPT), and Coriell Institute (CI).
qHTS cell viability assay:
Cells were assayed in growth media at a density of 500-1,000 cells/well. Five microliters of cells were dispensed into 1,536-well, white, solid-bottom, TC-treated plates (Greiner Bio One) using a multidrop dispenser and incubated at 37 degrees C, 5% CO2, under a humidified atmosphere for 5 hours. Twenty-three nanoliters of compounds and controls (neutral control DMSO or positive control bortezomib at final concentration of 2.3 µM) were subsequently transferred by Kalypsys pintool. For primary screens, the MIPE collection was tested at 11-point dilutions (final concentrations range from 0.78 nM to 46 µM) and the NPC collection at 8-point dilutions (final concentrations range from 0.59 nM to 46 µM). Compounds tested in follow-up screens were assayed at 11-point dilutions. Cells were incubated for 48 hours, followed by addition of 3 µL of CellTiter-Glo (Promega). After a 15 min incubation at room temperature, samples were analyzed for luminescence intensity using a ViewLux High-throughput CCD imager equipped with clear filters.

Row | SMILES | activity change, negative = cytotoxic
1 | CCCCCCCCCCCCCCCCN | -5.3%
2 | CC(C)=CCC[C@@](C)(O)[C@H]1CC=C(C)CC1 | 4.43%
3 | N[C@@H](Cc1ccc(O)cc1)C(=O)O | 9.85% [at 11.5 µM]
4 | O=C1c2ccccc2S(=O)(=O)N1CCCCN1CCN(c2ncccn2)CC1 | -7.74%
5 | CCCC(O)C(CC)CO (stereo not given) | 9.03%
6 | COCC(=O)Nc1c(I)c(C(=O)NCC(O)CO)c(I)c(C(=O)N(C)CC(O)CO)c1I (stereo not given) | 9.29%
7 | CNc1c2c(nn1C)CCCC2 | -4.96%
8 | CCOC(=O)[C@H](CCc1ccccc1)N[C@@H](C)C(=O)N1CCC[C@H]1C(=O)O | 73.4%
9 | COC(=O)c1cccnc1 | 10.5%
10 | Nc1ncnc(Nc2ccccc2)n1 | 5.14%
11 | NS(=O)(=O)c1cc2c(cc1C(F)(F)F)NCNS2(=O)=O | 8.88%
12 | O=C(O)CCC(=O)O | 3.07%
13 | CC(=O)N[C@@H](Cc1ccc(O)cc1)C(=O)O | -12.7%
14 | O=C(O)c1ccc[n+]([O-])c1 | 8.38%
15 | O=C(CN1CCNCC1)NC1CCCCC1 | -9.17%
16 | O=C(Cn1ccnc1[N+](=O)[O-])NCCO | 9.42%
17 | CC(C)(C)NCC(O)COc1cccc2c1CCC(=O)N2 (stereo not given) | 12.1%
18 | O[C@@H]1CO[C@H]2[C@@H]1OC[C@@H]2O | -6.83%
19 | CCOc1cc(NC(C)=O)ccc1C(=O)OC | -3.9%
20 | CN/C(=C\[N+](=O)[O-])NCCSCc1csc(CN(C)C)n1 | 10.8%

Row | SMILES | activity change, negative = cytotoxic
21 | C=CCOc1ccccc1OCC(O)CNC(C)C (stereo not given) | -8.4%
22 | CCCCCC(C)N (stereo not given) | -1.4%
23 | NS(=O)(=O)c1ccc(NC(=O)CCC(=O)O)cc1 | -1.9%
24 | OCc1ccc(Cl)cc1Cl | 3.77%
25 | CC(=O)N1C[C@H](O)C[C@H]1C(=O)O | 7.19%
26 | C[C@H]1COc2c(C3(N)CC3)c(F)cc3c(=O)c(C(=O)O)cn1c23 | 90.3%
27 | O=C1c2cccc(O)c2C(=O)c2c(O)cccc21 | 1.31%
28 | COc1ccc(NS(=O)(=O)c2ccc(N)cc2)nn1 | 22.8%
29 | O=C(O)Cc1cn(-c2ccccc2)nc1-c1ccc(Cl)cc1 | 13.3%
30 | CC1(C)S[C@@H]2[C@H](N=CN3CCCCCC3)C(=O)N2[C@H]1C(=O)O | -7.98%
31 | CN1C[C@@H]2C[C@H]1CN2c1cc2c(cc1F)c(=O)c(C(=O)O)cn2C1CC1 | 107% [at 19.7 µM]
32 | O=C(OOC(=O)c1ccccc1)c1ccccc1 | 9.48%
33 | O=C(O)/C=C/c1ccc(Cn2ccnc2)cc1 | 6.08%
34 | CCCCCCCCCCCCCCCCCCO | -3.43%
35 | CCCCCCCCCCCCCCCCC(C(=O)O)C(O)(CC(=O)O)C(=O)O (stereo not given) | -3.83%
36 | O=C(O)C(S)C(S)C(=O)O (stereo not given) | 22.5%
37 | NC(N)=NS(=O)(=O)c1ccc(N)cc1 | 13.3%
38 | O=C(CCBr)N1CCN(C(=O)CCBr)CC1 | 9.45%
39 | O=c1[nH]cnc2nc[nH]c12 | 63.1%
40 | CCCCCOC(=O)Nc1nc(=O)n([C@@H]2O[C@H](C)[C@@H](O)[C@H]2O)cc1F | 19.2%
